Our source for the growth inhibition values is PubChem BioAssay AID1979 (Broad Institute, 2009).

Among all 300,000 compounds or so, about 1,700 (0.57%) were called active. Inconclusive results (about 2%) are left out.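 Rule for the calls: active = growth inhibition above about 58% in most replicates (limit read from the data, passing the limit was not always enough); inconclusive = exactly half the replicates above a set limit; inactive = most replicates below a set limit.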 The sample as a whole holds a higher share of actives than the screen did.

The nature of the test: C. albicans growth inhibition with fluconazole, primary screen, CaCi-2 strain, Alamar Blue fluorescence (AID 1979).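 Note: all wells also contain fluconazole at 8 µg/ml as a sub-toxic cotreatment; 0% = median of DMSO wells and 100% = median of geldanamycin control wells.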 Conditions: C. albicans CaCi-2 (fluconazole-resistant clinical isolate) + fluconazole, 48 h, hits give high values, concentration not given here. Background: The colour change of resazurin is a common sign of viable cells or microbes.
For `O=C(NCCN1CCOCC1)Nc1cccc(Cl)c1`, the growth inhibition was 10.7% (inactive).
Turning to `CCCn1c(C)cc(/C=C(\C#N)C(=O)OCC(=O)N(C)c2c(N)n(Cc3ccccc3)c(=O)[nH]c2=O)c1C`, the growth inhibition was -1.38% (inactive).
To `COc1ccc2oc(C(=O)OCC(=O)N(CC(C)C)c3c(N)n(Cc4ccccc4)c(=O)[nH]c3=O)c(C)c2c1` belongs 5.5% (inactive).
Take `COc1ccc(C2=NN(c3nc4ccccc4s3)C(=O)C2)cc1`: the growth inhibition is 94.5% (active).
To `CSc1ccccc1NC(=O)C(C)N1C(=O)c2ccccc2S1(=O)=O` (stereo not given) belongs 2.61% (inactive).
The value for `O=C(NCCC1CCCCN1S(=O)(=O)c1ccccc1)C(=O)NCC1CCCO1` (stereo not given) was -4.24% (inactive).
The value for `CC(=O)Nc1cccc(C(=O)OCC(=O)c2ccc3c(c2)OCO3)c1` was 4.88% (inactive); that for `COc1ccccc1C(=O)NC(=O)COC(=O)c1ccco1` was 8.59% (inactive); that for `COc1ccc(C)cc1Nc1nc(-c2c(C)[nH]c3ccccc23)cs1` was 0.619% (inactive).
On to `CCOC(=O)C1=C(c2ccccc2)NC(=O)NC1c1cc(OC)c(OC)cc1OC` (stereo not given), for which the growth inhibition was 111% (active).
To `COCCOC(=O)C1=C(C)NC(=O)NC1c1cc2c(cc1Br)OCO2` (stereo not given) belongs -1.28% (inactive).
The value for `Cc1cccc(NS(=O)(=O)c2ccc(C(=O)NCC(C)(C)N3CCOCC3)cc2)c1C` was -3.65% (inactive); that for `CC(C)C(=O)N1CC(=O)Nc2ccc(F)cc2C1c1ccc(F)cc1` (stereo not given) was -3.91% (inactive).
To `Cc1ccc(/C=N/NC(=O)C2=NNC(c3ccccc3)(c3ccccc3)C2)c(O)c1` belongs 102% (active); to `CCc1nnc(SCc2cccc(F)c2)nc1CC`, -15.9% (inactive); to `COc1cc(/C=C(\C#N)c2nc3c(s2)CC(C)CC3)ccc1O` (stereo not given), 43.5% (inactive).
Take `Cc1ccc(NC(=O)COc2coc(CN3CCc4ccccc4C3)cc2=O)cc1Cl`: the growth inhibition is -1.39% (inactive).
To `Cc1ccc(C(=O)NNC(=O)C(C)Oc2ccc3ccccc3c2)o1` (stereo not given) belongs -0.807% (inactive).
The value for `CC1CN(C(=O)COC(=O)c2cccc(NS(=O)(=O)c3ccccc3)c2)CC(C)O1` (stereo not given) was 5.4% (inactive).
To `Cc1ccc(NNC(=O)c2cccs2)cc1Cl` belongs 94.7% (active).
As for `Oc1ccccc1CN1CCN(C(c2ccccc2)c2ccccc2)CC1`, the growth inhibition was -4.19% (inactive).
For the compound `Cc1csc(SCC(=O)Nc2sccc2C#N)n1`, the growth inhibition was 4.45% (inactive).
The value for `CCOc1ccc(-c2cc(C(=O)N/N=C/c3ccc(O)cc3)c3ccccc3n2)cc1` was 10.7% (inactive); that for `C[C@@H]1O[C@@H](OC[C@H]2O[C@@H](Oc3c(-c4ccc(O)cc4)oc4cc(O)cc(O)c4c3=O)[C@H](O)[C@@H](O)[C@@H]2O)[C@H](O)[C@H](O)[C@H]1O` was 1.9% (inactive).
As for `Cc1nnsc1C(=O)Nc1cccc(Cl)c1C`, the growth inhibition is -1.12% (inactive).
`Cc1cccc(COc2ccccc2/C=N/Nc2ccc([N+](=O)[O-])cc2)c1`: the growth inhibition was 91.8% (active).
To `COc1cccc(NC(=O)CN(C)C(=O)CSC(=S)N2CCCC2)c1` belongs -3.71% (inactive).
To `O=S(=O)(/N=C(/Nc1ccccc1)c1ccccc1)c1cccs1` belongs -39.8% (inactive); to `COc1ccc(C(=O)NNC(=S)NC(=O)c2ccccc2)cc1`, 96.8% (active); to `O=C(Nc1ccc(OC(F)(F)F)cc1)c1ccc2c(c1)no[n+]2[O-]`, -3.65% (inactive).
To `CC(=O)c1nn(-c2ccc(C)cc2)cc1C(=O)c1cccc(Br)c1` belongs -5.17% (inactive); to `Cc1ccc(NC(=O)c2sc3nc(N)c(C#N)cc3c2N)cc1`, 88.6% (active).
With `O=C(COc1ccc2c3c(c(=O)oc2c1)CCC3)NC1CCCCC1`, the growth inhibition is 13.6% (inactive).
The value for `COc1cc(C(=O)OCC(=O)N(CC(C)C)C2CCS(=O)(=O)C2)ccc1OCC(C)C` (stereo not given) was 5.68% (inactive).
The value for `Cc1ccc(S(=O)(=O)N2CCN(C(=O)Cc3sc(C)nc3-c3ccc(F)cc3)CC2)c(C)c1` was -1.25% (inactive); that for `Cc1ccc(-c2cc(C(=O)NC3CCN(Cc4ccccc4)CC3)c3ccccc3n2)cc1` was 2.43% (inactive).
To `Cc1c(CCOC(=O)CC23CC4CC(CC(C)(C4)C2)C3)sc[n+]1Cc1ccc([N+](=O)[O-])cc1` belongs 93% (active).
Take `CCCN1CCn2c3c(c4cc(Br)ccc42)CCCC31` (stereo not given): the growth inhibition was -13.4% (inactive).
To `O=C(c1cn2ccccc2n1)N1CCc2c([nH]c3ccccc23)C1c1ccccn1` (stereo not given) belongs -2.25% (inactive).
Take `COc1ccc(OC)c(Nc2nc(-c3ccc(O)c(O)c3)cs2)c1`: the growth inhibition was 97.8% (active).
Regarding `Cc1cccc(-n2nc3c(c2NC(=O)c2cc4ccccc4o2)CS(=O)(=O)C3)c1`, the growth inhibition was 7.71% (inactive).
To `Cc1nc2sc3c(c2c(=O)n1NC(=O)CCl)CCCC3` belongs 9.31% (inactive).
The value for `Oc1c(CN2CCN(c3ccc(F)cc3)CC2)cc(Cl)c2cccnc12` was 112% (active).
To `Cc1nc(-c2ccc(Cl)cc2)sc1C1(C)CC(c2ccc(Br)cc2)=NO1` (stereo not given) belongs 1.65% (inactive).
Consider `CCN1C(=O)[C@H]2[C@@H](c3ccc(C)cc3)N3C(=O)N(c4cccc(Br)c4)C(=O)[C@@]3(CC)[C@H]2C1=O`, for which the growth inhibition is -1.61% (inactive).
Turning to `Clc1ccc(Nc2ccc3ccccc3n2)cc1`, the growth inhibition is -23.2% (inactive).
The value for `Cc1ccc(CCN2CC(C(=O)NCCc3ccccc3)CC2=O)cc1` (stereo not given) was -6.78% (inactive); that for `NC(N)=N/N=C/c1ccc(OCc2ccc(Cl)cc2Cl)cc1` was 123% (active); that for `Cc1ccc(-c2nnn(CC(=O)N(CCO)C(C(=O)NC(C)(C)C)c3ccncc3)n2)cc1` (stereo not given) was -7.13% (inactive).
The value for `CSc1nsc(SCC(=O)Nc2cc(C(=O)O)ccc2C)n1` was 17.7% (inactive).
The value for `O=C(NNC(=S)NCc1ccco1)C(c1ccccc1)c1ccccc1` was 15.6% (inactive).
Turning to `CC12CCC(C(=O)N(NC(=O)c3ccccc3O)C1=O)C2(C)C` (stereo not given), the growth inhibition was 107% (active).
The value for `Cc1nnc(N/N=C/C2CC=CCC2)[nH]c1=O` (stereo not given) was -10.8% (inactive).
The value for `Oc1ccc(/C=N/Nc2ccc(C(F)(F)F)cn2)cc1O` was -7.01% (inactive); that for `Cc1ccc(NC(=O)CN(C)C(=O)Cn2nnc(-c3ccccc3)n2)cc1` was -6.13% (inactive).
The value for `Cc1nnc(N/N=C/c2ccccn2)[nH]c1=O` was 102% (active); that for `Cc1ccc(C(=O)NCCNC(=O)c2ccccc2)cc1` was 5.77% (inactive); that for `Cc1cc(C)nc(N/N=C/c2ccc([N+](=O)[O-])o2)n1` was 11.2% (inactive).
For the compound `S=c1[nH]nc(-c2cccs2)n1/N=C/c1cn(-c2ccccc2)nc1-c1ccc(Cl)cc1`, the growth inhibition was -0.57% (inactive).
The value for `Cc1cccc(C2c3[nH]c4ccccc4c3CCN2C(=O)c2cc(-c3cccn3C)n[nH]2)n1` (stereo not given) was 79.7% (active).
